# In article PMC4336329 (PLoS ONE, 2015):
# The campaign covered roughly 310,000 compounds. About 14,000 (4.5%) showed an effect of 50% or more. Effects have a minus sign here. Many of the other results were omitted from the sample, so strong results are more common in it than they were.
# Molecular target: human ether-à-go-go-related gene (hERG) potassium channel (human, UniProt Q12809)
# Experiment: primary screen, population patch clamp on CHO cells stably expressing hERG; higher = less effect of the substance
# 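Note: peak tail current of the secondary pulse compared with the same well before compound.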
# human ether-à-go-go-related gene (hERG) potassium channel, sequence (Q12809 whole entry, looked up): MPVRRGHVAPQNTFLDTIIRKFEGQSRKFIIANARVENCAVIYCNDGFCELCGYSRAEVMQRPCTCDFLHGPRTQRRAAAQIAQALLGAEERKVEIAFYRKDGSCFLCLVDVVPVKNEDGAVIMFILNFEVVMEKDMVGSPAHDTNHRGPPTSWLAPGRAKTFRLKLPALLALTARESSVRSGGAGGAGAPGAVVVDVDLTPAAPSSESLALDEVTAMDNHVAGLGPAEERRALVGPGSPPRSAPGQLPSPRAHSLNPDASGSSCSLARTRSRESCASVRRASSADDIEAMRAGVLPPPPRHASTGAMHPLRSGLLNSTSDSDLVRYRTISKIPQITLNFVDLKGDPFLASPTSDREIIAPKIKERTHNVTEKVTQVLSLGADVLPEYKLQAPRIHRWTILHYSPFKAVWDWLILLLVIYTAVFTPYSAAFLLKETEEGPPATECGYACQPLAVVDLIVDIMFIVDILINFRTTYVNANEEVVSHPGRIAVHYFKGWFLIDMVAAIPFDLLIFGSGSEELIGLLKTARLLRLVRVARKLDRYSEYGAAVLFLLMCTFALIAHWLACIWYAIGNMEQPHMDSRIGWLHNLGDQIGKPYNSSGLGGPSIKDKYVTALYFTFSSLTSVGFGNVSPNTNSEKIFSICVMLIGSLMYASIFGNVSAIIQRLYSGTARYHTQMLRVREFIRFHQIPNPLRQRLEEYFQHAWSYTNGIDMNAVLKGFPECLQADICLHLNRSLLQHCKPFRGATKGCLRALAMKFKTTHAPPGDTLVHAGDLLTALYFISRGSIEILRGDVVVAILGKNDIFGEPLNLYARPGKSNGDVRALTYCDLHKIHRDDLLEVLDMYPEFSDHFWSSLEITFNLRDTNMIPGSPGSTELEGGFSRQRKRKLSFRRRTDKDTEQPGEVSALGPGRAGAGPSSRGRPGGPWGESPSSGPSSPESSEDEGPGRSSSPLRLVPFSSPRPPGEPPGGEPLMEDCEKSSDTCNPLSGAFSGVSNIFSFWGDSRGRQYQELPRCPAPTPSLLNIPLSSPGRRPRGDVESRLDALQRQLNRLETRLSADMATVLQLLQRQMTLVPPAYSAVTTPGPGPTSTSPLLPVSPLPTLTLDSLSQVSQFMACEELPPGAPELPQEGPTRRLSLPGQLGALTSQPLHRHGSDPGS
row,Compound,"hERG current change (%, negative = inhibition) at 10uM"
1,O=C(NC(Cc1c[nH]c2ccccc12)C(=O)O)/C(=C\c1ccccc1)NC(=O)c1ccccc1 (stereo not shown),9.54%
2,Cc1nc2ccc(P(=O)(O)O)cc2s1,16.2%
3,Cn1c(-c2ccc3c(c2)OCO3)cnc1NC(=O)CCC(=O)NCCc1ccccc1,-6.98%
4,N/C(Cc1ccc([N+](=O)[O-])cc1)=N\OC(=O)COc1ccccc1Cl,-21.2%
5,Cc1ccc(N2C(=O)N(CC(=O)Nc3cccc(Cl)c3)C(=O)C2C)cc1 (stereo not shown),-14.9%
6,CCN(CC)C(=O)N1CCc2ccccc21,0.177%
7,COc1ccc(CN(C)CC2CCCN(CCc3ccc(F)cc3)C2)cc1OC (stereo not shown),-64.8%
8,Cc1cccc(C)c1-n1nnnc1S(=O)(=O)Cc1ccccc1Cl,-18.2%
9,CCc1nc(SCC(=O)N2CCC(C)CC2)c2c(=O)n(C)c(=O)n(C)c2n1,-11.6%
10,CC(=O)c1ccc(S(=O)(=O)N2CCCC(N(C)CCc3ccccc3)C2)cc1 (stereo not shown),-81.2%
11,Cc1ccccc1CNC(=O)c1cc2ccccc2o1,3.09%
12,CC(C)c1ccc(CN(C)C(=O)c2ccc(S(=O)(=O)NCc3ccco3)cc2)cc1,-33.7%
13,O=C(c1cc2nc(-c3ccco3)cc(C(F)(F)F)n2n1)N1CCN(c2ccc(F)cc2)CC1,-34.5%
14,COc1ccc(C(CNC(=O)c2oc3ccc(OC)cc3c2C)N2CCCC2)cc1 (stereo not shown),-67.5%
15,O=C(c1ccccc1)c1ccc(N=Nc2c(O)[nH]c(=O)[nH]c2=O)cc1,1.15%
16,O=C(Nc1cccc2c1CCCC2)C1CCCN(S(=O)(=O)c2cccc3nonc23)C1 (stereo not shown),-1.23%
17,COCCNC(=O)C(c1ccc(F)cc1)N(C(=O)CCC(=O)Nc1ccccn1)c1cccc(C)c1 (stereo not shown),16.2%
18,CCN(C(=O)CSc1nc2cc(Cl)ccc2c(=O)n1CC(C)C)C1CCS(=O)(=O)C1 (stereo not shown),2.51%
19,CCN(CC)S(=O)(=O)c1cc(NC(=O)Cn2cnc3ccccc3c2=O)ccc1C,-54.8%
20,CCOc1ccc(NC(=O)CN2C(=O)COc3ccc(Cl)cc32)cc1,0.412%
21,CC1CCN(CC(O)COCCC23CC4CC(CC(C4)C2)C3)CC1.Cl (stereo not shown),-51.5%
22,Cc1ccccc1C(=O)NC1CCN(Cc2nnnn2Cc2ccc(F)cc2)CC1,-40.9%

row,Compound,"hERG current change (%, negative = inhibition) at 10uM"
1,COc1cccc(NC(=O)C2CCC2)c1,8.83%
2,COc1cccc(OC)c1OCCCCN1CCCCC1.O=C(O)C(=O)O,-2.55%
3,N#Cc1ccsc1NC(=O)CN1CCN(c2ccccc2O)CC1,-4.95%
4,CCNC(=O)CN(c1ccc(C)cc1)S(=O)(=O)c1ccc(SC)cc1,-19%
5,CCOc1ccc(C(=O)NCC(=O)N2CCN(c3ccc(C(F)(F)F)cn3)CC2)cc1,-7.32%
6,CC1CCCCN1CCNC(=O)C1CC(=O)N(c2ccc(F)c(Cl)c2)C1 (stereo not shown),-56.9%
7,O=C(NCc1nc2ccccc2[nH]1)C1=C[C@H](c2coc3ccccc3c2=O)C[C@H](OCc2ccc(CO)cc2)O1,-21.5%
8,COCCNCCCOc1ccc(C(C)(C)c2ccccc2)cc1.O=C(O)C(=O)O,-29.3%
9,CC1(C)Cc2nc(N3CCOCC3)c(C#N)cc2CO1,7.25%
10,CCN1CCc2c(sc3c2c(NCc2ccco2)nc2nnnn23)C1,-73.6%
11,Cc1nn2c(NCc3cccnc3)c3c(nc2c1-c1ccccc1)CCC3,-34.2%
12,COc1ccc(NC(=O)NCCCN2CCC(Cc3ccccc3)CC2)cc1,-77.5%
13,CCC(Sc1ccc2nnc(CCNS(=O)(=O)c3ccc(OC)cc3)n2n1)C(=O)OC (stereo not shown),-10.7%
14,Cc1ccc(NC(=O)CSc2nc(N)cc(N)n2)cc1S(=O)(=O)N1CCOCC1,7.71%
15,CCN(CC)CCCNc1nc(-c2ccccc2)nc2ccccc12.Cl,-61.4%
16,Oc1cc2c(cc1CN1CCN(c3ccc(F)cc3)CC1)OCO2,-1.5%
17,Cc1c(C#N)c(NC(=O)c2ccccc2)n(Cc2ccccc2)c1C,2.21%
18,CS(=O)(=O)O.c1ccc(-c2ccc3c(c2)c2c4n3CCN=C4CCC2)cc1,-61.5%
19,CCc1ccc2[nH]c(=O)c(CN(CCCN3CCOCC3)C(=O)Nc3ccccc3)cc2c1,-54.2%
20,COc1ccc2[nH]c(CN3CCC(CO)(CCOc4ccccc4)CC3)c(C)c2c1,-45.3%
21,Cc1oc(-c2cccs2)nc1CN1CC[C@@](O)(c2ccccc2)[C@H]2CCCC[C@@H]21,11.8%
22,COc1ccc(CCNC(=O)C2CCN(S(=O)(=O)c3ccc(C)cc3)CC2)cc1,0.741%

row,Compound,"hERG current change (%, negative = inhibition) at 10uM"
1,CCOc1ccc(C(=O)c2cccs2)cc1,-6.82%
2,C/C(=C\c1ccccc1)C(=O)NCCCn1ccnc1,-10.1%
3,COc1ccc(CCNC(=O)C2CCCN(S(=O)(=O)c3cccc4nonc34)C2)cc1OC (stereo not shown),10.5%
4,CC(C)Cn1c(N)c(C(=O)COC(=O)c2cccc(Cl)c2)c(=O)n(C)c1=O,-6.08%
5,COCC1CCCCN1Cc1cn(-c2ccccc2)nc1-c1ccc2c(c1)OCO2 (stereo not shown),-37.1%
6,CCCSc1nc2c(cnn2-c2ccc(F)cc2)c(=O)[nH]1,6.84%
7,O=C(CSc1ccc(-c2ccco2)nn1)Nc1ccc(F)cc1F,-65.8%
8,CC(=O)c1cccc(NC(=O)NCc2cccnc2)c1,12.2%
9,N#Cc1c(C(F)(F)F)cc(-c2ccc(Cl)c(Cl)c2)nc1SCCN1CCOCC1,6.62%
10,CCCCN1CC[C@H]2C=CC[C@@H](C(=O)NCc3ccc(OC)cc3)[C@H]2C1=O,2.71%
11,CCN(CC)c1nc(N)c([N+](=O)[O-])c(NCCO)n1,12.1%
12,CC1CCN(CCOc2ccc(C(=O)c3ccccc3)cc2)CC1.O=C(O)C(=O)O,-47.5%
13,Cc1ccccc1-c1cc(C(=O)NCc2cccs2)nn1CC1CC(c2cccc([N+](=O)[O-])c2)=NO1 (stereo not shown),4.08%
14,CCCCNC(=O)c1cc2c(=O)n3cccc(C)c3nc2s1,7.96%
15,Cc1ccc(-n2c(-c3ccncc3)n[nH]c2=S)c(C)c1,13.7%
16,Cc1ccnc2nc(C(=O)Nc3ccc4c(c3)OCO4)nn12,-2.98%
17,COc1ccc(S(=O)(=O)N2CCCC(C(=O)NCCCn3ccnc3)C2)cc1OC (stereo not shown),7.83%
18,O=C(O)C(=O)O.c1ccc(CCNC2CCCCCC2)cc1,-4.67%
19,Cc1ccc2nc(N(CCCN(C)C)C(=O)c3cc4ccccc4oc3=O)sc2c1.Cl,-33.7%
20,Cc1ccc(S(=O)(=O)N2CCN(S(=O)(=O)N3CCCCC3)CC2)c(C)c1,-6.97%
21,COc1ccc(CN(CC(=O)NCc2ccccc2)C(=O)c2csnn2)cc1,-26.6%
22,O=C(CCCN1C(=O)/C(=C/c2ccccc2Cl)SC1=S)NNC(=O)c1ccncc1,2.34%

row,Compound,"hERG current change (%, negative = inhibition) at 10uM"
1,Cc1cccc(C(=O)NC(=S)NNC(=O)c2cccs2)c1,17.2%
2,CCOc1ccc(N2C(=O)c3ccc(C(=O)OCC(=O)N(CC)C4CCS(=O)(=O)C4)cc3C2=O)cc1 (stereo not shown),-22.3%
3,Cc1ccc(C)c(CN2CCCN(C(=O)Cn3ncc4c3-c3ccccc3OC4)C2)c1,-2.82%
4,COC(=O)CN(C#N)c1nc(NCc2ccccc2)nc(OC)n1,-1.33%
5,CCc1ccc2c(CN(C)Cc3ccc(OC(F)F)c(OC)c3)cc(=O)oc2c1,-72.5%
6,COc1ccc(S(=O)(=O)NCc2cc(=O)n(C)c(=O)n2C)cc1C,22.6%
7,CCOC(=O)C1C(=O)C=C(c2ccc(NS(C)(=O)=O)cc2)CC1c1ccco1 (stereo not shown),-80.3%
8,CCOc1ccc(-c2nc(CN3CCCC(C(=O)N4CCOCC4)C3)c(C)o2)cc1 (stereo not shown),-26.5%
9,COCc1c(C(=O)NCC2COc3ccccc3O2)oc2ccccc12 (stereo not shown),-30.1%
10,COc1ccccc1OCCNC(=O)CSC(=S)N1CCCC1,-4.17%
11,Cc1ccc(-n2cc(CNCCc3cscn3)c(-c3ccc(F)cc3)n2)cc1,-59%
12,Cc1ccccc1OCCCC(=O)Nc1ccc2c(c1)OCO2,5.46%
13,COC(=O)C1=C(C(=O)c2ccc(C)cc2)C(c2ccc(OC)c(OC)c2)n2nnnc2N1 (stereo not shown),3.59%
14,CCCNC(=S)N1CCC(C(=O)c2ccc3c(c2)OCCO3)CC1,-28.9%
15,COc1ccc(-c2[nH]ncc2CN(Cc2nccn2C)C(C)C)c(F)c1,-39.7%
16,Cc1n[nH]c(=O)nc1N1CCc2ccccc2C1,4.47%
17,CCCCNc1ccc(C(=O)OCCN(C)C)cc1.Cl,-11.6%
18,COc1ccc2nc(Sc3c([N+](=O)[O-])nc(C)n3Cc3ccccc3)[nH]c2c1,-12.7%
19,COCCn1c(SCC(=O)N2CCCCC2)nc2cccnc21,-1.5%
20,O=c1[nH]c(/C=C/c2ccc3c(c2)OCO3)c([N+](=O)[O-])c(=O)[nH]1,45.8%
21,COc1ccc(NC(=O)C2CCCN2S(=O)(=O)c2ccc3c(c2)CCC(=O)N3)cc1Cl (stereo not shown),-27.8%
22,O=C(c1ccc2c(c1)OCO2)N1CCN(c2ccc(C(F)(F)F)cn2)CC1,-55.6%
